Bioassay records from PubChem.
Sampled rows, rich in hits. Any-hit rate of the full collection: about 5.2%.
A3G deaminase – inhibitors of human APOBEC3G DNA deaminase; recombinant A3G, ssDNA deamination FAM/TAMRA fluorescence; Q9HC16; actives 0.28% (n = 330,000); inhibition, % at 20 µM;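 active means inhibition of at least 40% at 20 µM, with no more than 30% in the related APOBEC3A deaminase screen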
ALR H2O2 inh – human ALR oxidase inhibition via reduced H2O2 | purified ALR, DTT oxidation, H2O2 HRP-luminol luminescence | inhibition, % (test concentration not listed) | actives 3.8% (n = 290,000) | AID 485317;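 active means mean replicate inhibition above about 79%, with every replicate also reaching it, limit read from the data; inconclusive means only one of the two criteria met; inactive means mean below limit and not every replicate reaching it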
CR mimetic SO – lowers age-related superoxide in aged yeast cells; superoxide response (% of plate mean), % at 10 µM; S. cerevisiae aged cells, superoxide DHE fluorescence; active compounds read low; actives 0.18% (n = 330,000);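 active means superoxide response under a set limit, about three screen SD below normal, cut at about 65% in these data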;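 further: yeast aged for seven days with compound at 30 °C before DHE staining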
APOBEC3A inh – inhibitors of human APOBEC3A DNA deaminase; AID 493011; P31941; recombinant A3A, FAM/TAMRA ssDNA deamination fluorescence; inhibition, % at 20 µM; actives 0.41% (n = 330,000);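 active means at least 40% inhibition at 20 µM here, with at most 30% in a related deaminase screen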
M18AAP inhibitor – PfM18AAP enzyme inhibition. AID 1822. recombinant PfM18AAP, H-Glu-NHMec fluorogenic cleavage. actives 1.2% (n = 290,000). inhibition, % at 7.35 µM;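 active means inhibition above the campaign mean inhibition over all tested compounds plus 3 SD, cut at about 28% in these data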
NRP1-CendR mod – alters CendR peptide binding to human NRP-1. O14786. FAM-RPARPAR peptide binding to NRP-1, fluorescence polarization. inhibition, % at 25 µM. actives 0.85% (n = 360,000);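 active means inhibition or corrected inhibition above about 18%, plus a signal ratio from 0.5 to 1.5, limit read from the data, passing the limit was not always enough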
Of the large screens only hits and unclear results are named; the others gave an inactive call.

Cc1[nH]c2ccccc2c1C(c1ccncc1)N1CCC(C)CC1 (stereo not given)	ALR H2O2 inh 97
CCOC(=O)N1[C@@H]2C=C(C)[C@@H]2[C@@H]2[C@@H](C)C(=O)N21	none
CCN(CC)CCNC(=O)c1ccc(NC(=O)c2cccc(S(=O)(=O)N3c4ccccc4CC3C)c2)cc1 (stereo not given)	NRP1-CendR mod 30
CCN(CC)S(=O)(=O)c1cccc2cccnc12	none
COc1cc(C(=O)Nc2cccc(C(C)=O)c2)cc(OC)c1OC	none
CC1Cc2ccccc2N1S(=O)(=O)c1cccc(C(=O)N2CCN(c3ncccn3)CC2)c1 (stereo not given)	NRP1-CendR mod 35
CN(C(=O)COC(=O)c1ccc([N+](=O)[O-])cc1)c1ccccc1	none
NC(=O)c1ccc(-n2nnnc2SCc2ccc(F)cc2)cc1	none
Cc1cc(C)nc(Sc2c(C)nn(-c3ccccc3)c2C)n1	ALR H2O2 inh 79.7
CC1OC(Oc2c(-c3cc(O)c(O)c(O)c3)oc3cc(O)cc(O)c3c2=O)C(O)C(O)C1O (stereo not given)	M18AAP inhibitor 45 (no result: ALR H2O2 inh, CR mimetic SO)
O=c1ccc(-c2ccc(S(=O)(=O)Nc3cccc([N+](=O)[O-])c3)s2)n[nH]1	none
O=C(NNc1c2ccccc2nc2ccccc12)C12CC3CC(CC(C3)C1)C2	none (no result: ALR H2O2 inh)
Nc1cccc(C(=O)O)c1	none (no result: ALR H2O2 inh)
OCCN(CCO)CC(O)CN1c2ccccc2Sc2ccccc21 (stereo not given)	ALR H2O2 inh 98.7
CC(C)Sc1nc(SCC(=O)O)c2c3c(sc2n1)COC(C)(C)C3	none (no result: ALR H2O2 inh)
CCn1nc2cc(C(=O)NCc3cc(C(F)(F)F)cc(C(F)(F)F)c3)ccc2c1OC	none
O=C(CCn1c(=O)oc2ccccc21)N1CCCCCC1	none
COc1cc(SC#N)ccc1N=Cc1c(C)[nH]n(-c2ccc(C)c(C)c2)c1=O	ALR H2O2 inh 94
COC(=O)[C@H](C(C)C)N(Cc1ccccc1)S(=O)(=O)CCN1CCCC1	none (no result: ALR H2O2 inh, M18AAP inhibitor)
CN1C(=O)C2C=CC1C1C(=O)N(c3ccccc3)C(=O)C21 (stereo not given)	none
COc1ccc(N2CCN(C(=O)c3ccc(NS(=O)(=O)c4ccc(F)c(F)c4)cc3)CC2)cc1	NRP1-CendR mod 51
Cc1c(Br)cc(C(=O)NCc2ccco2)c(C)c1C	ALR H2O2 inh 98.1
Cc1cccc(C(=O)Nc2nnc(S(=O)(=O)N(C)Cc3ccco3)s2)c1	ALR H2O2 inh 94
Cc1ccc2cc(C(c3nnnn3CC3CCCO3)N3CCCC4(CCCCC4)C3)c(=O)[nH]c2c1 (stereo not given)	none (no result: A3G deaminase, ALR H2O2 inh, CR mimetic SO, APOBEC3A inh)
Cc1ccc(-n2nc(C)c(Sc3ccccc3[N+](=O)[O-])c2N)cc1	ALR H2O2 inh 87
O=C(Nc1ccc(-c2n[nH]c(=S)o2)cc1)c1ccccc1Cl	none
Cc1ccc(OCCC(=O)N2CCN(c3ccc(O)cc3)CC2)cc1	ALR H2O2 inh 100
CC1(C(=O)NCc2ccccc2)CSCC(=O)N1CCc1c[nH]c2ccccc12 (stereo not given)	none (no result: A3G deaminase, ALR H2O2 inh, CR mimetic SO, APOBEC3A inh, M18AAP inhibitor)
COc1cccc(/C=C2\N=C3CCCCCN3C2=O)c1	none
Cc1ccc(OCC(=O)Nc2cccc(O)c2)cc1C	ALR H2O2 inh 98.4
Cc1cccc(OCc2nnc(SCC(=O)Nc3ccc(C)c(C)c3)o2)c1	none
COc1cccc(N2CCN(Cc3nnnn3C3CCCCC3)CC2)c1	ALR H2O2 inh 89
CC(=O)Nc1ccc(N2C(=O)CSC2c2ccccc2)cc1 (stereo not given)	ALR H2O2 inh 99
COc1ccc2c(c1)N(C)/C(=C1/SC(=NCc3ccccc3)N(c3ccccc3)C1=O)S2	NRP1-CendR mod 27
COc1cc(C(=O)N/N=C/c2coc3ccccc3c2=O)cc(OC)c1OC	M18AAP inhibitor 29.7
Cc1ccc(S(=O)(=O)Oc2ccc(/C=C3\C(=N)N4N=C(S(C)(=O)=O)SC4=NC3=O)cc2)cc1	ALR H2O2 inh 92
CC(Sc1nc2ccccc2s1)C(=O)c1c(N)n(C)c(=O)n(C)c1=O (stereo not given)	ALR H2O2 inh 98.8
CC(=O)Nc1ccc2c(c1)NC(=O)CC2	none
Nc1nnc(SCC(=O)Nc2ccc(S(=O)(=O)N3CCOCC3)cc2)s1	ALR H2O2 inh 96
COc1ccccc1NC(=O)CSc1nnc(CNC(=O)c2ccco2)n1C	none
CC(=O)c1cc(CC=C(C)C)c(O)cc1O	ALR H2O2 inh 83
O=C1CCSc2ccc(Cl)cc2N1Cc1ccccc1	none
CC(C(=O)NC1CCCC1)n1c(-c2ccncc2)nc2ccccc21 (stereo not given)	none (no result: A3G deaminase, ALR H2O2 inh, CR mimetic SO, APOBEC3A inh, M18AAP inhibitor)
Cc1ccc(N2C(=O)C(Cl)=C(NCc3ccccc3)C2=O)c(C)c1	NRP1-CendR mod 20.9
CCOc1ccc(OCC(=O)N(C)c2c(N)n(Cc3ccccc3)c(=O)[nH]c2=O)cc1	none (no result: M18AAP inhibitor)
CC1(C(=O)Nc2ccc(F)c(Cl)c2)Cc2c(-c3ccc(C(N)=O)cc3)ccnc2O1 (stereo not given)	none (no result: A3G deaminase, ALR H2O2 inh, CR mimetic SO, APOBEC3A inh, M18AAP inhibitor)
COc1cc(/C=N/NC(=O)Cn2cnc3c2c(=O)n(C)c(=O)n3C)ccc1O	ALR H2O2 inh 100
O=C(C[C@H]1C/C=C\C[C@@H](Cc2ccc(F)cc2)C(=O)O[C@H](c2ccccc2)CNC1=O)NCCO	NRP1-CendR mod 17.8 (no result: M18AAP inhibitor)
Cc1ccnc(N2C(=O)c3ccccc3C2O)c1 (stereo not given)	none
CC(C)NC(=O)N(C)C[C@H]1Oc2c(NC(=O)c3ccc(-c4nccs4)cc3)cccc2C(=O)N([C@@H](C)CO)C[C@H]1C	none (no result: M18AAP inhibitor)
O=C(CCc1ccc(O)cc1)N/N=C/c1coc2ccccc2c1=O	ALR H2O2 inh 78.9
COc1ccccc1Sc1ccccc1/C=N/NC(N)=O	none
NC(=O)c1ccsc1NC(=O)COC(=O)COc1ccccc1F	ALR H2O2 inh 78
COc1ccc(-c2nc(CS(=O)CC(=O)NC3CCCC3)c(C)o2)cc1OC (stereo not given)	ALR H2O2 inh 99.2
CCn1c(Cc2ccccc2)nnc1SCC(=O)Nc1ccc(OC)cc1	none
COC(=O)C[C@H]1c2cc(C(F)(F)F)ccc2S(=O)(=O)N1Cc1ccccc1	NRP1-CendR mod 25 (no result: M18AAP inhibitor)
CCn1c(CC(=O)Nc2ccc(Cl)cc2)nnc1SCC(=O)N1CCOCC1	none (no result: ALR H2O2 inh)
CCOC(=O)c1csc(COc2ccccc2Cl)n1	none (no result: ALR H2O2 inh)
CC(=O)C(=Nc1ccccc1Cl)NNc1ccc(Cl)cc1	ALR H2O2 inh 95
O=[N+]([O-])c1ccc(N/N=C/c2cccc(O)c2)cc1	M18AAP inhibitor 28.2
COc1ccc(N2CCCC2)c(NC(=O)c2ccc(Br)o2)c1	NRP1-CendR mod 61.1 (no result: ALR H2O2 inh)
COc1ccc(C(=O)OCc2nc(N)nc(Nc3ccccc3C)n2)cc1OC	none
O=C(O)CCC1c2cc3c4cc2OC2Oc5cc6c(cc51)C(CCC(=O)O)c1cc5c7cc1OC(O6)c1cc6cc(c1)Oc1cc(cc(C(=O)O)c1)Oc1cc8cc(c1)C(Oc1cc(c(cc1C5CCC(=O)O)C3CCC(=O)O)OC(O4)c1cc(cc(c1)Oc1cc(cc(C(=O)O)c1)O8)Oc1cc(cc(C(=O)O)c1)Oc1cc(cc2c1)Oc1cc(cc(C(=O)O)c1)O6)O7 (stereo not given)	ALR H2O2 inh 98.4 (no result: M18AAP inhibitor, NRP1-CendR mod)
COc1cc(/C=N/OCC(=O)Nc2ccc(OC(F)F)cc2)ccc1OCc1ccccc1	none
CN1CCN(C(=O)/C(=C/c2cccs2)NC(=O)c2cccs2)CC1	none
CCOC(=O)CC(=O)Nc1nnc(CC(C)C)s1	none
COC(=O)CSc1nc(SCc2ccccc2Cl)nc2c1CCCC2	none
